What all share (experiment): qHTS profiling for inhibitors of Plasmodium falciparum proliferation (AID 504749); also: nearly all actives have a fitted effect of over 60% in size
Conditions in all cases: P. falciparum in erythrocytes, SYBR Green DNA, 72 h; series mostly up to 28.7 µM

One experiment deals with CP335. The essentials:
(§1)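 Infected RBCs, 0.3% parasitemia/2.5% Hct final; cpd 72 h, 37 C, 5% CO2; lysis buffer with saponin/triton/SYBR Green I, o/n RT dark; FI 485/535; norm. to artemisinin (0.29 uM) and DMSO.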

The next experiment relates to DFO2036. A digest of the protocol:
as §1

The subject of a further experiment is DIV14. The essentials: as §1
The subject of the next experiment is DIV17. A digest of the protocol:
as §1

The next experiment relates to DIV30. The essentials: as §1
For a further experiment, the system named is Dd2. The essentials:
as §1

The next experiment concerns ECU. A digest of the protocol:
as §1

The subject of a further experiment is FAB9. A digest of the protocol: as §1
For a further experiment, the system named is GB4. The essentials:
as §1

The next experiment relates to HB3. A digest of the protocol:
as §1

Inconclusive results are not listed. Active and inactive are the calls of the source. Calls follow the shape of the dose curve; as a rule, active = well fitted inhibition curve with a large enough effect; inconclusive = small, poorly fitted or top-dose-only effect; inactive = flat fitted curve, though single readings scatter.
Potency is read from the fitted curve at half-maximal effect.

As to `COc1cc(C(=S)N2CCOCC2)ccc1O`, the Potency entry with CP335, in the experiment with DFO2036, in the experiment on DIV14, in the experiment on DIV17, in the experiment with DIV30 and with Dd2 was “inactive” each time. For the same compound, the Potency entry in the experiment on ECU, with FAB9, in the experiment on GB4 and in the experiment on HB3 was “inactive” in each case.
For `CC(=O)OCC(=O)[C@H]1CC[C@H]2[C@@H]3CCC4=CC(=O)CC[C@]4(C)[C@H]3CC[C@]12C`, the Potency result with CP335, in the experiment with DFO2036, in the experiment with DIV14, in the experiment with DIV17, in the experiment with DIV30 and with Dd2 was “inactive” in each case. Also, the Potency result with ECU, in the experiment with FAB9, in the experiment on GB4 and in the experiment on HB3 was “inactive” each time.
On to `COc1cc(C(=O)NCc2ccc(OCCN(C)C)cc2)cc(OC)c1OC`, for which the Potency result in the experiment with CP335, with DFO2036, in the experiment with DIV14, with DIV17, in the experiment with DIV30 and in the experiment with Dd2 was “inactive” in each case. The Potency entry with ECU, with FAB9, with GB4 and in the experiment on HB3 was “inactive” throughout.
For `COc1ccc(CN(CCN(C)C)c2ncccn2)cc1`, the Potency result with CP335, in the experiment on DFO2036, in the experiment with DIV14, with DIV17, with DIV30 and with Dd2 was “inactive” each time. Further, the Potency result in the experiment with ECU, with FAB9 and in the experiment with HB3 was “inactive” each time. Moreover, the Potency in the experiment on GB4 was 9530 nM (active).
Turning to `CCc1oc2ccccc2c1C(=O)c1cc(Br)c(O)c(Br)c1`, the Potency result in the experiment with CP335, in the experiment on DFO2036, with DIV14, in the experiment with DIV17, in the experiment with DIV30 and with Dd2 was “inactive” throughout. The Potency result in the experiment with ECU, with FAB9, in the experiment on GB4 and with HB3 was “inactive” in each case.
For the compound `O=C(O)P(=O)(O)O`, the Potency entry in the experiment with CP335, with DFO2036, in the experiment with DIV14, with DIV17, in the experiment on DIV30 and in the experiment with Dd2 was “inactive” in each case. In addition, the Potency entry in the experiment on ECU, in the experiment on FAB9, in the experiment with GB4 and in the experiment on HB3 was “inactive” throughout.
`CCCCCCCCCCCCSCCOCCO`: the Potency result with CP335, in the experiment with DFO2036, in the experiment with DIV14, with DIV17, in the experiment with DIV30 and with Dd2 was “inactive” throughout. Further, the Potency entry in the experiment with ECU, in the experiment with FAB9, in the experiment on GB4 and in the experiment on HB3 was “inactive” each time.
As to `CCN1/C(=C/C=C/c2sc3ccccc3[n+]2CC)Sc2ccccc21`, the Potency was 107 nM (active) in the experiment with CP335; 100 nM (active) in the experiment with DFO2036; 478 nM (active) in the experiment on DIV14; 478 nM (active) with DIV17; 675 nM (active) in the experiment on DIV30; 112 nM (active) in the experiment on Dd2. The Potency in the experiment with ECU is 224 nM (active); with FAB9 it was 282 nM (active); with GB4, 301 nM (active); in the experiment with HB3, 251 nM (active).
As to `Cc1ccccc1OCC(O)CO` (stereo not given), the Potency result with CP335, in the experiment with DFO2036, in the experiment with DIV14, with DIV17, in the experiment with DIV30 and in the experiment with Dd2 was “inactive” each time. The Potency entry with ECU, in the experiment with FAB9, in the experiment on GB4 and in the experiment on HB3 was “inactive” throughout.
In the case of `C#C[C@]1(O)CC[C@H]2[C@@H]3CCC4=Cc5oncc5C[C@]4(C)[C@H]3CC[C@@]21C`, the Potency result in the experiment with CP335, in the experiment with DFO2036, with DIV14, in the experiment on DIV17, with DIV30 and with Dd2 was “inactive” each time. For the same compound, the Potency entry in the experiment on ECU, with FAB9, in the experiment with GB4 and in the experiment with HB3 was “inactive” each time.
As for `CCOC(=O)c1ccc(N)cc1`, the Potency entry with CP335, with DFO2036, with DIV14, with DIV17, with DIV30 and in the experiment with Dd2 was “inactive” each time. Further, the Potency entry with ECU, in the experiment with FAB9, in the experiment with GB4 and in the experiment with HB3 was “inactive” each time.
Consider `CC(=O)Nc1ccc(OC(=O)c2ccccc2OC(C)=O)cc1`, for which the Potency entry in the experiment on CP335, in the experiment with DFO2036, in the experiment on DIV14, in the experiment on DIV17, in the experiment on DIV30 and in the experiment on Dd2 was “inactive” throughout. For the same compound, the Potency entry in the experiment on ECU, in the experiment with FAB9, in the experiment with GB4 and in the experiment on HB3 was “inactive” in each case.
Consider `CCCCC(CC)COC(=O)/C=C/c1ccc(OC)cc1` (stereo not given), for which the Potency entry in the experiment on CP335, in the experiment on DFO2036, in the experiment on DIV14, with DIV17, with DIV30 and with Dd2 was “inactive” each time. Moreover, the Potency result in the experiment on ECU, in the experiment on FAB9, with GB4 and with HB3 was “inactive” in each case.
`NC(=S)N/N=C/c1cccnc1`: the Potency entry in the experiment on CP335, with DFO2036, in the experiment with DIV14, in the experiment on DIV17, in the experiment on DIV30 and in the experiment on Dd2 was “inactive” in each case. Further, the Potency entry with ECU, with FAB9, in the experiment with GB4 and in the experiment on HB3 was “inactive” throughout.
For `CCCCNC(=O)NS(=O)(=O)c1ccc(N)cc1`, the Potency result with CP335, with DFO2036, in the experiment with DIV14, in the experiment with DIV17, in the experiment with DIV30 and with Dd2 was “inactive” throughout. Further, the Potency result in the experiment on ECU, in the experiment on FAB9, in the experiment with GB4 and in the experiment on HB3 was “inactive” in each case.
Consider `CNCCc1ccccn1`, for which the Potency entry in the experiment with CP335, in the experiment with DFO2036, in the experiment on DIV14, with DIV17, with DIV30 and in the experiment with Dd2 was “inactive” each time. Besides, the Potency result with ECU, with FAB9, in the experiment on GB4 and with HB3 was “inactive” each time.
Consider `COc1cc(C(=O)N2CCCCCCC2)cc(OC)c1OC`, for which the Potency entry in the experiment on CP335, in the experiment with DFO2036, in the experiment with DIV14, in the experiment on DIV17, with DIV30 and in the experiment on Dd2 was “inactive” throughout. For the same compound, the Potency entry in the experiment on ECU, with FAB9, in the experiment with GB4 and in the experiment with HB3 was “inactive” each time.
For `Cc1c(-c2ccccc2)oc2c(C(=O)OCCN3CCCCC3)cccc2c1=O`, the Potency result with CP335, with DFO2036, in the experiment on DIV14, with DIV17, with DIV30 and with Dd2 was “inactive” throughout. The Potency result in the experiment with ECU, with FAB9, with GB4 and with HB3 was “inactive” each time.
As to `CCCCN=C(N)N=C(N)N`, the Potency entry in the experiment with CP335, in the experiment on DFO2036, with DIV14, with DIV17, in the experiment on DIV30 and in the experiment with Dd2 was “inactive” in each case. Further, the Potency entry in the experiment with ECU, in the experiment with FAB9, in the experiment on GB4 and in the experiment on HB3 was “inactive” in each case.
Take `CCCCCCCCOc1ccc(C(=O)c2ccccc2)c(O)c1`: the Potency result with CP335, in the experiment on DFO2036, in the experiment on DIV14, with DIV17, in the experiment with DIV30 and in the experiment on Dd2 was “inactive” each time. Besides, the Potency result in the experiment with ECU, in the experiment on FAB9, with GB4 and in the experiment with HB3 was “inactive” throughout.
Turning to `Cc1nc(-c2ccc(Cl)cc2)oc1COC(C)(C)C(=O)O`, the Potency result in the experiment with CP335, in the experiment with DFO2036, in the experiment with DIV14, in the experiment with DIV17, with DIV30 and in the experiment with Dd2 was “inactive” in each case. The Potency entry in the experiment with ECU, in the experiment with FAB9, in the experiment with GB4 and in the experiment with HB3 was “inactive” in each case.
Take `CC(=O)Nc1ccc(OCC(O)CNC(C)C)cc1` (stereo not given): the Potency entry in the experiment on CP335, in the experiment with DFO2036, in the experiment with DIV14, with DIV17, in the experiment with DIV30 and in the experiment on Dd2 was “inactive” throughout. For the same compound, the Potency entry in the experiment on ECU, with FAB9, with GB4 and with HB3 was “inactive” throughout.
For `Cc1cc(NS(=O)(=O)c2ccc(N)cc2)nc(C)n1`, the Potency entry in the experiment on CP335, in the experiment on DFO2036, with DIV14, in the experiment on DIV17, in the experiment with DIV30 and in the experiment on Dd2 was “inactive” throughout. The Potency entry in the experiment with ECU, in the experiment on FAB9, in the experiment on GB4 and with HB3 was “inactive” throughout.

The values are drawn from PubChem BioAssay (NCATS).
